3T3 cytotox: kills NIH 3T3 cells | NIH 3T3 viability, CellTiter-Glo ATP luminescence, 48-72 h | Potency, µM (titrated, usually from 96.7 µM), actives largely listed as inhibitors | hit rate 4.3% among 94,000 | AID 1345082; further: nearly all actives have a fitted effect of over 55% in size
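ATP-dependent luminescence (CellTiter-Glo) served as the viability signal for NIH 3T3 cells treated with compound for 48 or 72 hr at 37 °C.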
HEK293 tox: HEK 293 cell cytotoxicity; HEK 293 viability, ATP luminescence (CellTiter-Glo), 48-72 h; Potency, µM (top dose mostly 115 µM), actives largely listed as inhibitors; hit rate 6.6% among 94,000; AID 1345083; further: nearly all actives have a fitted effect of over 60% in size
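Cytotoxicity was scored by loss of ATP-coupled luminescence (CellTiter-Glo) in HEK 293 cells. Compound treatment ran 48 or 72 hr at 37 degree Celsius, 5% CO2, 95% humidity.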
GPT2 inhibitor: blocks human glutamate pyruvate transaminase 2. Q8TD30. Recombinant GPT2, coupled pyruvate oxidase/HRP Amplex Red fluorescence. Potency, µM (doses to about 57.7 µM), hits mostly inhibitors. hit rate 0.25% among 100,000. AID 1671188; further: nearly all actives have a fitted effect of over 60% in size
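GPT2 10ng/uL, a-KG 250uM, L-Ala 2mM, HEPES pH7.5 + 0.0001% Tween; 30 min RT. Then Amplex mix (PO/HRP/ThPP), 30 min RT dark, fluorescence. AOA 50uM used as positive control.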
Luciferase inh: blocks purified firefly luciferase enzyme activity. P08659. purified P. pyralis luciferase, luminescence, biochemical. Potency, µM (top dose mostly 115 µM), hits mostly inhibitors. hit rate 2.5% among 76,000; further: nearly all actives have a fitted effect of over 65% in size
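Luminescence read by CCD imager after adding enzyme (10nM final) to wells holding compound, titrated in qHTS. Substrates 10uM each D-luciferin and ATP; buffer 50mM Tris acetate pH 7.5, 10mM Mg acetate, Tween-20, BSA.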
hNpr1 antagonist: antagonists of human natriuretic peptide receptor Npr1; hit rate 1.6% among 76,000; Potency, µM (doses to about 46.3 µM), usual class: inhibitors; HEK293 hNpr1 GloSensor cGMP, ANP-stimulated luminescence; P16066; AID 1347048; calls by dose curve; further: nearly all actives have a fitted effect of over 60% in size
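HEK293 cells stably expressing human Npr1 and cGMP GloSensor pGS-40F, loaded 2 h with 2% GloSensor reagent, given compound 30 min at room temperature. Luminescence read before and 20 min after 0.1 nM hNppA.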
Npr1 antag conf: confirmation of human Npr1 natriuretic peptide receptor antagonists | Potency, µM (series often up to 57.6 µM), most hits filed as inhibitors | shares compounds with hNpr1 antagonist | hit rate 76% among 1,400 | AID 1347044 | HEK293 hNpr1 cGMP GloSensor luminescence, ANP-stimulated; calls by dose curve; further: nearly all actives have a fitted effect of over 70% in size
Npr2 selectivity: antagonizes human Npr2, subtype selectivity check; AID 1347046; HEK293 hNpr2 GloSensor cGMP luminescence, CNP-stimulated; hit rate 67% among 1,400; shares compounds with hNpr1 antagonist; Potency, µM (highest dose often 57.6 µM), usual class: inhibitors; calls by dose curve; further: nearly all actives have a fitted effect of over 70% in size
FLuc inh counter: FLuc enzyme inhibition, Npr1 counter-screen; shares compounds with hNpr1 antagonist; purified FLuc enzyme, luminescence, Km substrate; Potency, µM (series often up to 57.6 µM), actives largely listed as inhibitors; hit rate 0.7% among 1,400
GloSensor ctrl: reduces cGMP signal in GloSensor control cells. shares compounds with hNpr1 antagonist. HEK293 GloSensor cGMP, SNP-stimulated, luminescence. Potency, µM (top dose mostly 57.6 µM), most hits filed as inhibitors. hit rate 69% among 1,400; calls by dose curve; further: nearly all actives have a fitted effect of over 70% in size
Each line names hits and unclear results; the compound was inactive in the other large screens (follow-up assays come after a bar, where shown). Hits are enriched below; roughly 10% of the tested compounds scored in any of these assays. Unless noted, the call rests on the fitted dose curve; in most records, active means well fitted curve in the direction sought with a large enough effect; inconclusive means small, poorly fitted or top-dose-only effect, or another doubt; inactive means no such curve, though single readings can be large; an effect the other way counts as inactive or inconclusive.

Cc1noc(C)c1[S+](=O)([O-])N1CCc2nc(C(C)C)nc(-c3ccc(O)cc3)c2C1	3T3 cytotox inconclusive, HEK293 tox inconclusive | Npr1 antag conf inactive | Npr2 selectivity inconclusive | FLuc inh counter inactive | GloSensor ctrl inactive
O=C(COc1ccc(Cl)cc1)N1CCC(Cc2nc(-c3ccccc3)no2)CC1	3T3 cytotox inconclusive, HEK293 tox 39.8µM, hNpr1 antagonist 14.1µM | Npr1 antag conf 12.2µM | Npr2 selectivity 13.7µM | FLuc inh counter inactive | GloSensor ctrl 12.2µM
O=C(CN1C(=O)COc2ccc(C(=O)COc3ccccc3F)cc21)NC1CCCCC1	none
O=C(NCC(F)(F)F)C1CCN(Cc2ccccc2-c2ccccc2F)CC1	none (no result: GPT2 inhibitor, Luciferase inh, hNpr1 antagonist)
C=C1C(=O)O[C@@H]2C(OC(=O)/C(C)=C\C)/C(C)=C\C(=O)/C=C(\C)C[C@H](O)[C@@H]12 (some centres undefined)	none (no result: 3T3 cytotox, HEK293 tox, Luciferase inh, hNpr1 antagonist)
COCCOc1ncccc1-c1noc([C@@H]2CCCN2Cc2ccc(C(=O)O)cc2)n1	none
COCC(=O)NC[C@H]1CCN(Cc2ccc(C#N)cc2)C[C@H]1N(C)C	none
c1ccc(Nc2cc3c(cn2)CN(Cc2c[nH]c4ccccc24)CCN3)cc1	3T3 cytotox 25µM, HEK293 tox inconclusive, GPT2 inhibitor inconclusive, hNpr1 antagonist inconclusive | Npr1 antag conf 11µM | Npr2 selectivity 6.3µM | FLuc inh counter inactive | GloSensor ctrl inconclusive
CCOc1cccc2c1OC[C@@H]1CN(C)C(=O)CCN(C(C)=O)[C@H]21	3T3 cytotox inconclusive (no result: GPT2 inhibitor, Luciferase inh, hNpr1 antagonist)
CSc1ccc(CN2CCC(CO)(CN3CCCC3)CC2)cc1	3T3 cytotox inconclusive, HEK293 tox inconclusive
COCC1CN(C)CC12CCN(S(=O)(=O)c1ccc(F)c(Cl)c1)CC2 (centres undefined)	3T3 cytotox inconclusive, HEK293 tox inconclusive
Cc1ccc(S(=O)(=O)N2CCC(Oc3ncccc3C(=O)N3CCOCC3)C2)cc1 (centres undefined)	none
O=C(c1ccncc1)N1CC2CCC(C1)N2Cc1ccc(-c2cccs2)cc1	3T3 cytotox inconclusive, HEK293 tox inconclusive (no result: Luciferase inh, hNpr1 antagonist) | Npr1 antag conf 4.32µM | Npr2 selectivity 5.44µM | FLuc inh counter inactive | GloSensor ctrl 4.32µM
COc1ccccc1-c1nnc2ccc(C(=O)NCCc3ccccc3)cn12	3T3 cytotox inconclusive, HEK293 tox inconclusive (no result: Luciferase inh, hNpr1 antagonist)
Cn1ncc2c(C(=O)NCc3ccc4c(c3)OCO4)cc(-c3ccc(Cl)cc3Cl)nc21	3T3 cytotox inconclusive, HEK293 tox inconclusive (no result: Luciferase inh, hNpr1 antagonist)
Cn1cccc1CN1CCn2c(nn(-c3ccc(Cl)cc3)c2=O)C1	3T3 cytotox inconclusive, HEK293 tox inconclusive (no result: Luciferase inh, hNpr1 antagonist) | Npr1 antag conf inconclusive | Npr2 selectivity inconclusive | FLuc inh counter 13.7µM | GloSensor ctrl inconclusive
COCCNc1cc(-c2ccc(Cl)cc2)nc2c(C)noc12	3T3 cytotox inconclusive, HEK293 tox inconclusive
O=C(Nc1cccc(F)c1)[C@@H]1C[C@@H](c2ccc(F)cc2)N([S+](=O)([O-])c2cccnc2)C1	3T3 cytotox inconclusive, HEK293 tox inconclusive
CN(C)C(=O)c1cc2c(s1)CCC(C(=O)N1CCN(c3cccc(Cl)c3)CC1)C2 (centres undefined)	3T3 cytotox inconclusive, HEK293 tox inconclusive, hNpr1 antagonist inconclusive | Npr1 antag conf 22µM | Npr2 selectivity 19µM | FLuc inh counter inactive | GloSensor ctrl 15µM
COc1ccc(OC)c(CNC(=O)C23CCC=C2N(C2CCCC2)C(=O)CC3)c1 (centres undefined)	none (no result: Luciferase inh, hNpr1 antagonist)
OC1(c2csc(CN3CCOCC3)n2)CCN(Cc2ccccc2C(F)(F)F)CC1	none
COc1ccc(CCC(=O)N2CCC(Cc3nc(-c4ccccc4)no3)CC2)cc1	3T3 cytotox inconclusive, HEK293 tox 35.5µM, hNpr1 antagonist 10µM | Npr1 antag conf 12.2µM | Npr2 selectivity 15.3µM | FLuc inh counter inactive | GloSensor ctrl 12.2µM
Cc1noc(C)c1-c1cnc2n[nH]c(-c3ccccc3)c2n1	HEK293 tox inconclusive
COc1ccc(C(=O)N[C@H]2CO[C@H]3[C@@H]2OC[C@@H]3n2nnnc2Oc2cccc(N(C)C)c2)cc1	3T3 cytotox inconclusive, HEK293 tox inconclusive, hNpr1 antagonist 7.08µM | Npr1 antag conf 12.2µM | Npr2 selectivity 12.2µM | FLuc inh counter inactive | GloSensor ctrl 9.68µM
Cn1cccc1CN1CCC(N2Cc3ccccc3C2=O)CC1	none (no result: Luciferase inh, hNpr1 antagonist)
O=C(NCc1ccccc1)c1ccccc1OC1CN(Cc2ccsc2)C1	3T3 cytotox 28µM, HEK293 tox inconclusive | Npr1 antag conf inconclusive | Npr2 selectivity inactive | FLuc inh counter inactive | GloSensor ctrl inactive
O=C(Nc1ccc(Oc2ccccc2)cc1)O[C@@H]1CO[C@H]2[C@@H]1OC[C@@H]2NS(=O)(=O)c1ccc2ccccc2c1	3T3 cytotox inconclusive, HEK293 tox inconclusive, hNpr1 antagonist inconclusive | Npr1 antag conf 17.2µM | Npr2 selectivity 15.3µM | FLuc inh counter inactive | GloSensor ctrl 10.9µM
Cc1ccc(-c2noc(CCCC(=O)N3CCC(CCOc4ccccc4F)C3)n2)cc1 (centres undefined)	3T3 cytotox inconclusive, HEK293 tox inconclusive, hNpr1 antagonist 4.47µM | Npr1 antag conf 17.2µM | Npr2 selectivity 19.3µM | FLuc inh counter inactive | GloSensor ctrl 15.3µM
CCOC(=O)[C@H]1C[C@]2(CCCCN(CCOC)C2=O)N(C(=O)C2CC2)[C@H]1c1ccccc1	3T3 cytotox inconclusive (no result: GPT2 inhibitor, Luciferase inh, hNpr1 antagonist)
O=C(c1ccc(F)cc1Cl)N1CCN(c2cc(-c3ccc(F)cc3)[nH]n2)CC1	3T3 cytotox inconclusive, HEK293 tox inconclusive, hNpr1 antagonist 11µM | Npr1 antag conf 17µM | Npr2 selectivity 19µM | FLuc inh counter inactive | GloSensor ctrl 15µM

Source: PubChem
